Out of some 200,000 compounds screened, about 18,000 (9%) were called active. This is one part of a sample in which actives are shown more often than they occur. Values without a mark were called inactive. Cut-off read from the data, not from the text of the source: active = inhibition above about 50%; inactive = the rest.

Our source for the inhibition values is PubChem BioAssay AID1063 (University of Pittsburgh Molecular Library Screening Center, 2008).

The nature of the experiment: antileishmanial activity against promastigotes – primary screen (AID 1063).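 Note: promastigotes grown with compound for 44 hours at 28 °C.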 The note with it: Leishmania major promastigotes, resazurin fluorescence viability; at 10 µM; stronger effect = higher value. A general note: The colour change of resazurin is a common sign of viable cells or microbes.
With `CCCc1[nH]nc2c1C(c1ccc(OC)c(Cn3nc(C)c(Br)c3C)c1)C(C#N)=C(N)O2` (configuration not stated), the inhibition (commonly the relative decrease from the control value, in per cent) was 41.6%.

As to `CN(C)c1cc[n+](Cc2ccccc2)cc1`, the inhibition was -2.95%.

`COc1ccc(C2C(C#N)=C(N)Oc3n[nH]c(C)c32)cc1CN1CCN(c2ccc(F)cc2)CC1` (configuration not stated): the inhibition is 60.8% (active).

Regarding `Cc1noc(C)c1S(=O)(=O)N(CC(=O)NCc1ccc(Cl)cc1)c1ccc2c(c1)OCO2`, the inhibition was -4.31%.

Turning to `Cn1ncc2c(NNC(=O)Cc3cccc4ccccc34)ncnc21`, the inhibition is 61.6% (active).

As to `CC1(C)CC(=O)CC2(C1)NCC(c1ccccc1Cl)c1c2[nH]c2ccccc12` (configuration not stated), the inhibition was 53.5% (active).

`Cc1ccc(C(=O)COC(=O)CCCC(=O)NC2CCCCC2)cc1[N+](=O)[O-]`: the inhibition is 33.2%.

Regarding `O=C1C2C3C=CC(C3)C2C(=O)N1c1ccc(-c2nc3ccccc3c(=O)o2)cc1` (configuration not stated), the inhibition is -7%.

Consider `CCOc1ccc(NS(=O)(=O)c2ccc(C)c(C(N)=O)c2)cc1`, for which the inhibition was -2.88%.

Consider `CCc1c(O)cc2n(c1=O)-c1ccccc1C2(C)C`, for which the inhibition was 51.1% (active).

As for `COc1cc2nc(CN(C)Cc3ccc(F)cc3)[nH]c(=O)c2cc1OC`, the inhibition was 9.19%.

As for `CCOC(=O)c1c(NC(=O)C2CCN(S(=O)(=O)c3ccc(Cl)cc3)CC2)sc2c1CCCC2`, the inhibition was 6.41%.

Regarding `COc1cccc(CN(C)CC(=O)Nc2sc3c(c2C#N)CCC3)c1`, the inhibition is -4.03%.

Consider `OCCC1CN(Cc2cccc(OC3CCCC3)c2)CCN1Cc1ccsc1` (configuration not stated), for which the inhibition was 80.5% (active).

`CCCCNC(=O)CCn1c(=O)c2ccccc2n(Cc2cc(C)ccc2C)c1=O`: the inhibition was 58% (active).

Regarding `N#Cc1nc(COc2ccc(-c3ccccc3)cc2)oc1NCc1cccnc1`, the inhibition was 7.49%.

On to `CCN(CC)S(=O)(=O)c1cccc(-c2n[nH]c(=S)n2/N=C/c2ccc(C(=O)OC)cc2)c1`, for which the inhibition was 27.8%.

With `COC(=O)c1ccc(CSc2nc3ccccc3c(=O)n2-c2cccc(OC)c2)o1`, the inhibition was 46.8%.

Consider `CCOc1ccccc1C1CC(c2cccc(NS(C)(=O)=O)c2)=NN1C(=O)c1ccccc1` (configuration not stated), for which the inhibition is 2.04%.

For the molecule `COc1ccc(CN(C)C(C)C(=O)NC2CCCc3ccccc32)cc1` (configuration not stated), the inhibition is 10%.

Consider `CCOC(=O)c1c(N)nn(C(=O)c2ccccc2)c1-c1ccccc1`, for which the inhibition is 1.03%.

As to `CCCC(=O)N1CCc2[nH]c3ccccc3c2C1`, the inhibition is -2.11%.

For the molecule `OC1CCCN(c2ncnc3c2nnn3Cc2c(F)cccc2Cl)C1` (configuration not stated), the inhibition was -5.48%.

`Cc1cc(C)c2nc(SCC(=O)N(C)C3CCS(=O)(=O)C3)cc(C)c2c1` (configuration not stated): the inhibition is 0.72%.

Take `CC(=O)NC1CC2CCCC(C1)N2CC(=O)Nc1ccccc1` (configuration not stated): the inhibition was -0.85%.

In the case of `CCCCNS(=O)(=O)c1ccc2nc(SCC(=O)Nc3cc(C)cc(C)c3)[nH]c2c1`, the inhibition is -3.48%.

In the case of `Cc1ccc(S(=O)(=O)Nc2nc3ccccc3s2)cc1[N+](=O)[O-]`, the inhibition is -8.33%.

As to `Cc1c(C(N)=O)sc2ncn(CCOc3ccccc3)c(=O)c12`, the inhibition was 15.6%.

On to `O=C(O)/C=C/C(=O)NNc1ccc([N+](=O)[O-])cc1`, for which the inhibition is -9.99%.

As to `COc1ccc(-c2cc(C(F)(F)F)nc(SCC(=O)Nc3ccc4c(c3)OCO4)n2)cc1OC`, the inhibition was 0.67%.

Take `Cc1cccc(N2CCN(C(c3ccccc3)c3nnnn3CC3CCCO3)CC2)c1C` (configuration not stated): the inhibition was 75.9% (active).

As to `COCCOC(=O)C1=C(C)Nc2nc(C)nn2C1c1ccccc1` (configuration not stated), the inhibition is 1.25%.

On to `C=CCCC(=O)Nc1nc(C)c(-c2csc(Nc3ccc(Cl)cc3)n2)s1`, for which the inhibition is 40.7%.

Turning to `COCCOC(=O)C1=C(C)N=c2s/c(=C\c3cccs3)c(=O)n2C1c1cccs1` (configuration not stated), the inhibition was 7.92%.

In the case of `COc1cccc(NC(=O)CS(=O)(=O)c2cn(CC(=O)N3CCOCC3)c3ccccc23)c1`, the inhibition was -7.03%.

As to `CCC1CO/C(=C(\C(=C(Cl)Cl)N2CCOCC2)[N+](=O)[O-])N1` (configuration not stated), the inhibition is -6.26%.

As for `COc1ccc(/C=C(\NC(=O)c2ccc(OC)c(OC)c2)C(=O)NCCc2c[nH]c3ccccc23)cc1`, the inhibition was 16%.

In the case of `N/C(=N\OC(=O)CCCC(=O)O)c1ncc(C(F)(F)F)cc1Cl`, the inhibition was -0.94%.

Take `Cc1ccc(NC(=O)Cn2cccc2C2=NC(c3ccccc3)CO2)c(C)c1` (configuration not stated): the inhibition is 77.4% (active).

For `O=C(CN1CCN(c2nc(-c3ccccc3)cs2)CC1)NCc1ccc2c(c1)OCO2`, the inhibition is 1.96%.

Take `CCOC(=O)C1(CC2CCCCO2)CCN(Cc2nc(-c3cccs3)oc2C)CC1` (configuration not stated): the inhibition is 19.6%.

`O=C(CNC1CCCCC1)NCC1(c2ccccc2)CCCC1`: the inhibition was 19.4%.

Consider `CCN1CCN(C(C(=O)NC2CCCC2)c2cc3c(cc2[N+](=O)[O-])OCO3)CC1` (configuration not stated), for which the inhibition is -2.85%.

Regarding `O=C(COc1ccc([N+](=O)[O-])cc1)Nc1ccc(N2CCCC2)cc1`, the inhibition was 86.2% (active).

For `CCCCNC(=O)N1CCN(S(C)(=O)=O)CC1`, the inhibition is -0.76%.

`CS(=O)(=O)N(CC(=O)N1CCN(Cc2ccccc2)CC1)c1ccc2c(c1)OCCO2`: the inhibition was -0.45%.

As for `CCC(C)C(=O)Nc1cc([N+](=O)[O-])ccc1Cl` (configuration not stated), the inhibition was 72.6% (active).

In the case of `C/C(=N\NC(=O)c1cccnc1)c1ccc(-n2ccnc2)cc1`, the inhibition was -1.06%.

Consider `CCOC(=O)C1(S(=O)(=O)c2ccccc2)CCN(Cc2ccccc2)CC1`, for which the inhibition is 1.91%.

In the case of `O=C(CC1C(=O)NCCN1CC(c1ccccc1)c1ccccc1)NCCc1cn[nH]c1` (configuration not stated), the inhibition is -0.14%.

In the case of `C/C(=N\Nc1ncc(Cl)cc1Cl)c1cccs1`, the inhibition is 19%.

On to `CC(=O)NC(Cc1ccc(F)c(F)c1)C(=O)NC1CCN(C(=O)c2ccc(C)cc2)CC1` (configuration not stated), for which the inhibition was -6.89%.

Regarding `CC(=O)Nc1ccccc1NC(=O)c1cc(C)cc(C)c1`, the inhibition is -0.58%.

With `Cc1ccc2nc3n(c(=O)c2c1)CCC3`, the inhibition is -7.48%.

As to `CCOc1cccc(/C=N/NC(=S)NCCN2CCOCC2)c1O`, the inhibition was 4.68%.

For the molecule `Cn1c(SCC(=O)Nc2ccc(Br)cc2F)nnc1-c1ccco1`, the inhibition was -5.27%.

On to `CCn1c(SCC(=O)NCc2ccco2)nnc1-c1ccc(N)cc1`, for which the inhibition was -3.78%.

On to `CCOC(=O)C1=C(CN2CCc3ccccc32)NC(=O)NC1c1ccc(Cl)cc1` (configuration not stated), for which the inhibition was 55.5% (active).

In the case of `Cc1cccc(C)c1OCC(O)CN1CCCCC1` (configuration not stated), the inhibition was -0.13%.

For the molecule `CCN1C(=O)/C(=C2\SC(N3CCCCC3)=NC2=O)c2ccccc21`, the inhibition was 74.1% (active).

Turning to `O=C(Nn1c(-c2ccccc2)nc2ccccc2c1=O)c1ccc([N+](=O)[O-])cc1`, the inhibition is -4.12%.

In the case of `CCOCCCNC(=S)N1CCC(NC(=O)C2CCCCC2)CC1`, the inhibition was -5.68%.

For `COc1ccccc1N1CCN(CCCCOc2ccc(F)cc2)CC1`, the inhibition is -5.52%.

On to `CCOc1cc(N2CCOCC2)c(OCC)cc1NC(=O)c1ccc(C)s1`, for which the inhibition is 6.96%.

Turning to `COc1cccc(C(=O)Nc2ccc(NC(=O)c3ccco3)cn2)c1`, the inhibition was 4.41%.

For `O=C(Nc1ccc2c(c1)CCC2)c1cccc(S(=O)(=O)Nc2ccccc2Cl)c1`, the inhibition was 95.5% (active).

On to `COc1ccccc1N1CCN(C(=O)c2ccc(S(=O)(=O)N3CCCCC3)cc2)CC1`, for which the inhibition was 59.5% (active).

As for `CCc1nnc(NC(=O)CCCSc2nc3ccccc3[nH]2)s1`, the inhibition is 12.7%.

Regarding `Cn1c(=O)c2c(nc(NCCc3ccccc3)n2Cc2ccccc2)n(C)c1=O`, the inhibition is 15.1%.

Turning to `CCOc1ccc2nc(NCCNC(=O)C(C)(C)C)c(C)cc2c1`, the inhibition is 5.84%.

As to `Cc1ccccc1NC(=O)NNC(=O)OC(C)(C)C`, the inhibition was -6.97%.

Consider `COc1ccc(OCC(=O)Nc2cc(C)c(Cl)cc2OC)c([N+](=O)[O-])c1`, for which the inhibition is 0.64%.

Take `COc1ccc(OC)c(NC(=O)CN2CCN(C(=O)c3ccco3)CC2)c1`: the inhibition was -1.17%.

`COc1ccc(NC(=O)c2ccccc2[N+](=O)[O-])cc1OC`: the inhibition is 59.4% (active).

For `COc1ccccc1-n1c(=S)[nH]c2c(sc(=S)n2-c2ccc(C)cc2C)c1=O`, the inhibition is -6.57%.

In the case of `CCC(=O)N(Cc1cc2cc(OC)ccc2[nH]c1=O)c1ccccc1C`, the inhibition was 3.53%.

`CC(=O)Nc1ccc(S(=O)(=O)N(C)c2ccc(OCC(=O)OCC(=O)N3CCCCC3)cc2)cc1`: the inhibition was -6.69%.

As for `CCOC(=O)/C(=N\Nc1ccccc1[N+](=O)[O-])c1csc(Nc2ccccc2)n1`, the inhibition was 15.4%.

For `COC(=O)C1=C(C)N(C)C(C)=C(C(=O)OC)C1c1cccc(Br)c1`, the inhibition was 52.8% (active).

Consider `O=S(=O)(c1cccc(C(F)(F)F)c1)N1CCN(c2cnccn2)CC1`, for which the inhibition is -1.36%.

`Cc1ccc(C2CC(c3cccc(Br)c3)n3nc(N)nc3N2)cc1` (configuration not stated): the inhibition is 89.8% (active).

Consider `Cc1csc(NC(=O)CSc2ccc(-c3ccc(F)cc3)nn2)n1`, for which the inhibition is 7.99%.

In the case of `Brc1ccc(C2CC(c3ccccc3)=Nc3ccccc3N2)cc1` (configuration not stated), the inhibition is 27.2%.

Consider `O=C(Nc1nnc(Cc2ccc(Cl)cc2)s1)c1cccnc1`, for which the inhibition was -10.8%.

With `COc1ccc(NC(=S)NCCNC(C)=O)cc1`, the inhibition is -3.38%.

In the case of `CCOC(=O)/C(=N\Nc1ccccc1Cl)N(C)C1CCS(=O)(=O)C1` (configuration not stated), the inhibition was -1.23%.

As to `Cc1ccc(CN(N=Nc2nonc2N)c2nonc2N)c(C)c1`, the inhibition was 88.8% (active).

For the molecule `O=C(CSc1nnc2scc(-c3ccc(F)cc3)n12)NCc1ccco1`, the inhibition is -2.03%.

`CCOc1ccc(NC(=O)CN(C)CC(=O)NC(C)c2ccccc2)cc1OCC` (configuration not stated): the inhibition is -1.35%.

On to `COc1ccc(C)cc1NC(=S)Nc1ccccc1SC`, for which the inhibition was 5.88%.

Consider `COC(=O)c1ccccc1NC(=O)c1ccccc1NS(C)(=O)=O`, for which the inhibition was -0.37%.

Turning to `C=CCOCCN(C)C1=NS(=O)(=O)c2ccccc21`, the inhibition was -5.84%.

As to `COc1cccc(N(Cc2nnc3n2CCCCC3)C(=O)Nc2ccccc2F)c1`, the inhibition was -3.13%.

In the case of `COc1cc(/C=C/C(=O)N2c3ccccc3Sc3ccc(C(F)(F)F)cc32)cc(OC)c1OC`, the inhibition was 81.2% (active).

For the molecule `CN(C)c1ccc(/C=N/Nc2cc(N3CCOCC3)nc(N3CCOCC3)n2)cc1`, the inhibition was -7.95%.

In the case of `Cc1ncc([N+](=O)[O-])n1CCOC(=O)c1ccc(Br)cc1`, the inhibition was 13.8%.

Take `COc1cccc(CC(=O)N2CCCC(CCC(=O)N3CCN(c4ccccn4)CC3)C2)c1` (configuration not stated): the inhibition is 8.58%.
